# Test results: a collection of fitness landscapes (doi:10.1126/science.1257360)
# In all, about 140,000 sequences were measured (“enrichment ratio after two sorts for PhoP signalling”: median about 0, highest 2% from about 11 on). What follows is part of a selection rich in the highest values, with near analogues and random picks from the rest.
# B1: PhoQ; a variant is named by its letters at X, in order, P23837 (parent)
# chain: MKKLLRLFFPLSLRVRFLLATAAVVLVLSLAYGMVALIGYSVSFDKTTFRLLRGESNLFYTLAKWENNKLHVELPENIDKQSPTMTLIYDENGQLLWAQRDVPWLMKMIQPDWLKSNGFHEIEADVNDTSLLLSGDHSIQQQLQEVREDDDDAEMTHSVAVNVYPATSRMPKLTIVVVDTIPVELKSSYMVWSWFIYVLSANLLLVIPLLWVAAWWSLRPIEALAKEVRELEEHNRELLNPATTRELTSLVRNLNRLLKSERERYDKYRTTLTDLTHSLKTPLXXLQXXLRSLRSEKMSVSDAEPVMLEQISRISQQIGYYLHRASMRGGTLLSRELHPVAPLLDNLTSALNKVYQRKGVNISLDISPEISFVGEQNDFVEVMGNVLDNACKYCLEFVEISARQTDEHLYIVVEDDGPGIPLSKREVIFDRGQRVDTLRPGQGVGLAVAREITEQYEGKIVAGESMLGGARMEVIFGRQHSAPKDE
# Variants of: B1
# Assay: enrichment ratio after two sorts for PhoP signalling (ratio (wild type AVST 3.29)); higher = more functional
# Settings: with PhoP (E. coli)
row,Variant,enrichment ratio
1,SLSI,12.7
2,SISI,19.1
3,WLSI,≤ 0.25
4,SNSR,≤ 0.25
5,SNSI,12.4
6,SNSK,≤ 0.25
7,RISI,≤ 0.25
8,KYSI,≤ 0.25
9,MVAF,8.08
10,VNTQ,≤ 0.25
11,FEKW,≤ 0.25
12,RVKS,≤ 0.25
13,YPRG,≤ 0.25
14,SCPI,15.2
15,SCSK,14.3
16,SCPA,≤ 0.25
17,SCSR,6.9
18,SCPM,7.6
19,SCGD,≤ 0.25
20,PQKP,≤ 0.25
21,RTKL,≤ 0.25
22,YQFF,≤ 0.25
23,PSPG,≤ 0.25
24,QCWG,1.24
25,QCSN,17.6
26,GCSG,6.35

row,Variant,enrichment ratio
1,QCSG,32
2,QCSK,≤ 0.25
3,GCSN,3.22
4,YSWT,≤ 0.25
5,VTWY,≤ 0.25
6,LKQC,≤ 0.25
7,MYLH,≤ 0.25
8,YKYI,≤ 0.25
9,TDCS,11.3
10,KDCA,≤ 0.25
11,ADCS,≤ 0.25
12,TDCQ,20.3
13,FDCA,≤ 0.25
14,TDCI,≤ 0.25
15,TDCA,14.6
16,FDCQ,≤ 0.25
17,LTCQ,≤ 0.25
18,ERGV,≤ 0.25
19,TKWP,≤ 0.25
20,HKMY,≤ 0.25
21,STMY,12.6
22,TGMY,12.7
23,SWMY,≤ 0.25
24,AGMY,20
25,NGMY,≤ 0.25
26,TKMY,24

row,Variant,enrichment ratio
1,AIMY,6.62
2,RGMY,≤ 0.25
3,KYMY,≤ 0.25
4,PTMY,≤ 0.25
5,ADMY,0.253
6,ICMS,2.8
7,QRAT,≤ 0.25
8,FCCR,≤ 0.25
9,DASH,≤ 0.25
10,RNKS,≤ 0.25
11,AEME,29.5
12,WIMY,≤ 0.25
13,NEMY,≤ 0.25
14,TGME,≤ 0.25
15,CTMY,42.4
16,TSMY,12.3
17,KSMY,≤ 0.25
18,NSMY,≤ 0.25
19,YTMY,≤ 0.25
20,AEYE,≤ 0.25
21,AEMY,20.4
22,ATMY,7.37
23,NYYK,≤ 0.25
24,IYHP,≤ 0.25
25,HPGR,≤ 0.25
26,EGAD,≤ 0.25

row,Variant,enrichment ratio
1,VQVR,≤ 0.25
2,KMTK,≤ 0.25
3,RCAP,≤ 0.25
4,FMFM,≤ 0.25
5,VYMC,0.507
6,EEMC,≤ 0.25
7,VPMC,≤ 0.25
8,ITMC,≤ 0.25
9,TEMC,18.9
10,VCMC,1.73
11,TCMC,24.2
12,VEMC,15.7
13,SRMC,≤ 0.25
14,TYMC,≤ 0.25
15,MEMC,4.97
16,IEMC,12.9
17,DVLN,≤ 0.25
18,IGSC,≤ 0.25
19,SHAH,5.87
20,VCLL,6.51
21,FKPV,≤ 0.25
22,SPMC,≤ 0.25
23,YAMC,≤ 0.25
24,SIMC,19.4
25,TAMC,14.6
26,SEMC,18

row,Variant,enrichment ratio
1,SCMC,12.6
2,KAMC,≤ 0.25
3,SLMC,3.3
4,QEMC,≤ 0.25
5,KYMC,≤ 0.25
6,SYMC,≤ 0.25
7,NEMC,≤ 0.25
8,KIGP,≤ 0.25
9,VITT,≤ 0.25
10,TPNM,≤ 0.25
11,YGCE,≤ 0.25
12,NYTT,≤ 0.25
13,FHLQ,≤ 0.25
14,ESME,≤ 0.25
15,VRRK,≤ 0.25
16,PKDY,≤ 0.25
17,VMIQ,≤ 0.25
18,YFFH,≤ 0.25
19,WWTW,≤ 0.25
20,GPQA,≤ 0.25
21,STMC,8.81
22,SAMC,18.1
23,IIMC,≤ 0.25
24,EEMP,≤ 0.25
25,QQNV,≤ 0.25
26,YMKP,≤ 0.25

row,Variant,enrichment ratio
1,LNQM,≤ 0.25
2,HAQM,≤ 0.25
3,KMQM,≤ 0.25
4,TNQM,14.3
5,MNQM,≤ 0.25
6,NNCK,≤ 0.25
7,NNQM,30
8,TWQM,≤ 0.25
9,TMQM,12.8
10,VGDP,≤ 0.25
11,RAMR,≤ 0.25
12,YTYM,≤ 0.25
13,WMWP,≤ 0.25
14,SYVC,0.486
15,KDVC,≤ 0.25
16,SDVG,1.53
17,TDVC,24.1
18,YTIC,≤ 0.25
19,STIC,13
20,TDVG,4.14
21,SCIC,7.92
22,KSIC,≤ 0.25
23,LTIC,≤ 0.25
24,TDIC,14.4
25,SDVC,11.5
